14 compounds from PubChem BioAssay AID2061305 (National Center for Advancing Translational Sciences (NCATS), 2025) can be followed below.

Results filed as inconclusive are left out. The source made the active and inactive calls. Calls come from the whole dose curve; as a rule, active = well fitted inhibition curve with a large enough effect; inconclusive = small, poorly fitted or top-dose-only effect; inactive = flat fitted curve, though single readings scatter. Where a SMILES comes first, the peptide text is derived from it. [ ]: non-standard residue; d: D form. Dolaproine = CO[C@@H]([C@@H]1CCCN1)[C@@H](C)C(=O)O; Dil = CC[C@H](C)[C@H](NC)[C@@H](CC(=O)O)OC; NMeV = CN[C@H](C(=O)O)C(C)C

The nature of this test: Identification of antibody-drug conjugate (ADC) payloads which are substrates of ATP-binding cassette drug efflux transporters: ABCB1-HeLa-KB-3-1 cell line. As to conditions: KB-3-1 (HeLa derivative) viability, CellTiter-Glo, 48 h. An excerpt:
Antibody-drug conjugates (ADCs) feature an antibody recognizing a specific protein joined to a potent toxic payload. Numerous antibody-drug conjugates have received FDA approval; however, clinical resistance arises. Resistance mechanisms include decreased expression or mutation of the antibody target, impaired payload release, or increased expression of ATP-binding cassette (ABC) efflux transporters associated with multidrug resistance. We therefore sought to characterize the interaction of ABC multidrug transporters with ADC payloads. We performed a high-throughput screen with 27 common ADC payloads using cells lines expressing ABC transporters P-glycoprotein (P-gp, encoded by ABCB1) or ABCG2 (encoded by ABCG2). Confirmatory assays were also performed using cells transfected to express P-gp, ABCG2, or MRP1 (encoded by ABCC1). Several commonly used ADC payloads were substrates of P-gp, including calicheamicin gamma1, monomethyl auristatin E, DM1, and DM4. All the pyrrolobenzodiazepines tested - SJG136, SGD-1882, SG2057, and SG3199 - were substrates of P-gp, ABCG2, and MRP1. […] These findings highlight the risk of transporter-mediated resistance with certain ADC payloads and underscore the importance of selecting payloads that evade ABC transporter recognition in future ADC development.
HEK-293 cells were transfected with empty vector (pcDNA) or vector containing the human ABCB1 (MDR-19), ABCG2 (R-5), or ABCC1 gene (MRP1) and were maintained in EMEM with 2 mg/mL G418 added to maintain transporter expression. The HeLa derivative KB-3-1 and the P-gp overexpressing KB-8-5-11 subline were maintained in DMEM; KB-8-5-11 additionally received 100 ng/mL colchicine. H460 parental cells were obtained from the Division of Cancer Treatment and Diagnosis Tumor Repository, National Cancer Institute at Frederick, MD and were cultured in RPMI. The ABCG2 expressing subline H460 MX20 was generated by selecting H460 cells in 20 nM mitoxantrone. Media in all cases was supplemented with 10% FBS and 1% penicillin-streptomycin. We explored 27 common ADC payloads, in two orthogonal, paired cell line sets-a drug selected and transfected set for each transporter--to identify substrates of the ABC transporters P-gp and ABCG2. Compounds were sourced from Levena Biopharma (San Diego, CA), Selleck Chem (Houston, TX), ChemieTek (Indianapolis, IN), or Microsource Discovery Systems (Gaylordsville, CT). Screening was performed as previously described. Briefly, cells were plated at a density of 500 cells/well in 1536 well plates with compounds added using a 1536-head pin tool (Kalypsys, San Diego CA). Cells were incubated with cytotoxic drugs and processed with CellTiter Glo reagent (Promega, Madison, WI) to determine viability after 48 hours. P-gp substrates were identified by comparing compound activity between paired sets of low-expressing (sensitive) and over-expressing (resistant) cell lines.
For orientation: ATP-based viability assays read luminescence as a measure of living cells.
As to `CC(C)(C)OC(=O)Nc1ccc2[nH]c(C(=O)N3C[C@@H](CCl)c4c3cc(O)c3ccccc43)cc2c1`, the Potency was 5.9 nM (active). As to `COc1cccc2c1C(=O)c1c(O)c3c(c(O)c1C2=O)C[C@@](O)(C(=O)CO)C[C@@H]3O[C@H]1C[C@H]2[C@H](O[C@@H]3[C@@H](OC)OCCN32)[C@H](C)O1`, the Potency was 0.3 nM (active). As for `CC[C@H](C)[C@@H]([C@H](N)CC(=O)N1CCC[C@H]1[C@H](OC)[C@@H](C)C(=O)N[C@@H](Cc1ccccc1)c1nccs1)N(C)C(=O)[C@@H](NC(=O)[C@H](C(C)C)N(C)C)C(C)C`, the Potency is 0.0748 nM (active). In the case of `COc1cc2cc(c1Cl)N(C)C(=O)C[C@H](O)[C@]1(C)O[C@H]1[C@H](C)C1C[C@@](O)(NC(=O)O1)[C@H](OC)/C=C/C=C(\C)C2`, the Potency is 4720 nM (active). As to `COc1cccc2c1C(=O)c1c(O)c3c(c(O)c1C2=O)C[C@@](O)(C(=O)CO)C[C@@H]3O[C@H]1C[C@H](N)[C@H](O)[C@H](C)O1`, the Potency is 236 nM (active). As to `COC(=O)c1cc2c3c(cc(O)c2[nH]1)N(C(=O)c1cc2cc(OC)c(OC)c(OC)c2[nH]1)CC3CCl` (centres undefined), the Potency was 0.5 nM (active). On to `CC[C@]1(O)CC2CN(CCc3c([nH]c4ccccc34)[C@@](C(=O)OC)(c3cc4c(cc3OC)N(C)[C@H]3[C@@](O)(C(=O)OC)[C@H](OC(C)=O)[C@]5(CC)C=CCN6CC[C@]43[C@@H]65)C2)C1` (some centres undefined), for which the Potency was 6.7 nM (active).

Regarding `CC[C@H](C)[C@@H]([C@@H](CC(=O)N1CCC[C@H]1[C@H](OC)[C@@H](C)C(=O)N[C@@H](Cc1ccccc1)C(=O)O)OC)N(C)C(=O)[C@@H](NC(=O)[C@@H](NC)C(C)C)C(C)C` (H-[NMeV]V[Dil][Dolaproine]F-OH), the Potency was 66.6 nM (active). For `CCc1c2c(nc3ccc(O)cc13)-c1cc3c(c(=O)n1C2)COC(=O)[C@]3(O)CC`, the Potency is 472 nM (active). Consider `COc1ccc(C2=CN3C(=O)c4cc(OC)c(OCCCOc5cc6c(cc5OC)C(=O)N5C=C(c7ccc(N)cc7)C[C@@H]5C=N6)cc4N=C[C@H]3C2)cc1`, for which the Potency is 52.9 nM (active). As for `CC[C@H](C)[C@@H]([C@H](N)CC(=O)N1CCC[C@H]1[C@H](OC)[C@@H](C)C(=O)N[C@@H](Cc1ccccc1)c1nccs1)N(C)C(=O)[C@@H](NC(=O)[C@@H](NC)C(C)C)C(C)C`, the figure is 0.1 nM (active). `CN(C)CCOc1ccc2[nH]c(C(=O)N3C[C@@H](CCl)c4c3cc(O)c3ccccc43)cc2c1`: the Potency is 0.3 nM (active). For the compound `CCN(C(C)=O)[C@H]1CO[C@@H](O[C@H]2[C@H](O[C@H]3C#C/C=C\C#C[C@]4(O)CC(=O)C(NC(=O)OC)=C3/C4=C\CSSSC)O[C@H](C)[C@@H](NO[C@H]3C[C@H](O)[C@H](SC(=O)c4c(C)c(I)c(O[C@@H]5O[C@@H](C)[C@H](O)[C@@H](OC)[C@H]5O)c(OC)c4OC)[C@@H](C)O3)[C@@H]2O)C[C@@H]1OC`, the Potency was 8.4 nM (active). With `CCN[C@H]1CO[C@@H](O[C@H]2[C@H](O[C@H]3C#C/C=C\C#C[C@]4(O)CC(=O)C(NC(=O)OC)=C3/C4=C\CSSSC)O[C@H](C)[C@@H](NO[C@H]3C[C@H](O)[C@H](SC(=O)c4c(C)c(I)c(O[C@@H]5O[C@@H](C)[C@H](O)[C@@H](OC)[C@H]5O)c(OC)c4OC)[C@@H](C)O3)[C@@H]2O)C[C@@H]1OC`, the Potency is 1.3 nM (active).
